{
  "source": "PubChem BioAssay (NCI)",
  "note": "This is part of a sample that, as a whole, favours compounds with a hit. Of some 83,000 tested, about 20% had one in any assay.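 Activity criterion: percent growth below 10, measured after cells in 96-well plates were exposed to a single compound concentration for 48 hours.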 A number with no mark means an inactive call. Calls of active or inactive are those of the source.",
  "data": [
    {"tested_on": "UO-31 renal", "assay": "NCI-60 one-dose screen, 48 h (100 = growth as untreated, 0 = no growth, -100 = all killed)", "conditions": "10 µM unless noted", "description": "Growth inhibition of the UO-31 human tumor cell line is measured as a screen for anti-cancer activity. Cells are grown in 96 well plates and exposed to the test compound for 48 hours. Compounds are tested at a single concentration, which is 10^-5 M for most compounds. The reported endpoint is percent growth (GI% or GIPRCNT), where numbers from 0 - 100% represent growth inhibition, and numbers from -100% - 0 represent cell death. For example, a value of 40 represents 60% growth inhibition. A value of 0 means no net growth occurred over the course of the experiment. A value of -40 indicates 40% of cells at the beginning of the experiment died by the end of the experiment. A value of -100 means all cells are dead at the end of the experiment.\nNCI-60 Human Tumor Cell Lines Screen was performed using the standard one-dose NCI protocol, which is described in more detail at https://dtp.cancer.gov/discovery_development/nci-60/default.htm.\nCompounds with GIPRCNT values below 10 were considered active. Activity score was based on GIPRCNT using the following formula: […]\nScore is 0 for GIPRCNT values of 100 or above, 50 for GIPRCNT values of 0, and 100 for GIPRCNT values of -100.", "values": [
      {"smiles": "COc1c(O)c2c3c(c1OC)-c1ccccc1CC3N(S(=O)(=O)c1ccc(C)cc1)CC2", "note": "(stereo not given)", "growth": "48%"},
      {"smiles": "Cc1cc(C)c(S(=O)O)c(C)c1", "growth": "110%"},
      {"smiles": "COc1ccc(C(=O)COc2cccc(/C=C3\\CSc4ccc(C)cc4C3=O)c2)cc1", "growth": "78.5%"},
      {"smiles": "O=S(=O)(/N=C1C=C/C(=N\\S(=O)(=O)c2ccccc2)c2ccccc2\\1)c1ccccc1", "growth": "67.1%"},
      {"smiles": "Cc1nc(NC(=O)COc2cccc(/C=C3\\COc4ccccc4C3=O)c2)sc1C", "growth": "-80.1% (active)"},
      {"smiles": "Cc1cc(=O)[nH]n1-c1cc(Cl)ccc1N", "growth": "89.3%"},
      {"smiles": "Cc1nc(NN)c([N+](=O)[O-])c(NN)n1", "growth": "94.5%"},
      {"smiles": "Cc1ccc(-c2nnc(COc3ccc(-c4nnc(N)s4)cc3)o2)cc1", "growth": "91.7%"},
      {"smiles": "CCOC(=O)c1[nH]c2cc(Cl)ccc2c1[C@@H](C(=O)NC(C)(C)C)N(CC)C(=O)CCCCC#Cc1cccc2c1CN(C1CCC(=O)NC1=O)C2=O", "note": "(stereo not given in full)", "growth": "0.0319% (active)"},
      {"smiles": "COc1ccc(OC2=CC(=O)c3ccc(C)nc3C2=O)cc1", "growth": "92.3%"},
      {"smiles": "NC(=S)N/N=C1\\c2ccccc2-c2c(F)c(F)c(F)c(F)c21", "growth": "68.9%"},
      {"smiles": "O=C1C=CC(=O)N1CCCCCCCCCCN1C(=O)C=CC1=O", "growth": "48.2%"},
      {"smiles": "Cc1c(NCC(=O)Nc2nc3ccccc3[nH]2)c(=O)n(-c2ccccc2)n1C", "growth": "81.5%"},
      {"smiles": "Cc1nn(-c2ccccc2)c2nc3nc4c(c(N)c3c(-c3ccc(Cl)cc3)c12)CCC4", "growth": "75.2%"},
      {"smiles": "Nc1nc(-c2ccnc(Cl)c2)nn1-c1nc2ccccc2s1", "growth": "87%"},
      {"smiles": "CC1CCCCN1S(=O)(=O)c1ccc(CN=C=S)cc1", "note": "(stereo not given)", "growth": "54%"},
      {"smiles": "CCC(C)[C@H]1O[C@]2(CC[C@@H]1C)C[C@@H]1C[C@@H](C/C=C(\\C)[C@@H](OC3C[C@H](OC)C(O[C@H]4C[C@H](OC)[C@@H](O)[C@H](C)O4)[C@H](C)O3)[C@@H](C)/C=C/C=C3\\CO[C@@H]4[C@H](O)C(C)=C[C@@H](C(=O)O1)[C@]34O)O2", "note": "(stereo not given in full)", "growth": "9.45% (active)"},
      {"smiles": "CCN1C(=O)C2(Nc3ccccc3S2)c2cc(C)ccc21", "note": "(stereo not given)", "growth": "79.3%"},
      {"smiles": "Cl.Fc1c[c-]c(-c2ccccn2)c(F)c1.[Pt].c1ccc([PH+](CC[PH+](c2ccccc2)c2ccccc2)c2ccccc2)cc1", "growth": "-92.4% (active)"},
      {"smiles": "CC(C)OC1=C(Cl)C(=O)c2ccccc2C1=O", "growth": "76.7%"},
      {"smiles": "COC(=O)[C@H]1CCCN1C(=O)[C@H]1CCCN1C(=O)[C@@H](Cc1c[nH]c2ccccc12)NC(=S)Nc1cc(C(F)(F)F)cc(C(F)(F)F)c1", "growth": "41.1%"},
      {"smiles": "COc1ccc(C2SC(C)C(=O)N2CCc2cccs2)cc1OC", "note": "(stereo not given)", "growth": "79.2%"},
      {"smiles": "O=C1/C(=C/c2ccc(Cl)cc2)CN(Cc2cn(CCCNc3ccnc4cc(Cl)ccc34)nn2)C/C1=C\\c1ccc(Cl)cc1", "growth": "-98% (active)"},
      {"smiles": "O=C1/C(=C/c2ccc([N+](=O)[O-])cc2)Oc2ccc(O)cc21", "growth": "70.4%"},
      {"smiles": "CCN(c1ccc(C(=O)N2CCN(c3ccccc3)CC2)cc1)S(C)(=O)=O", "growth": "90.2%"},
      {"smiles": "O=C(Nc1ccc(Cl)c(Cl)c1)NC(CO)(CO)CO", "growth": "73.9%"},
      {"smiles": "C=C1CC[C@@H]2[C@@](C)(CCC[C@]2(C)C(=O)O)[C@@H]1CC[C@H](CO)CCO", "growth": "79.5%"},
      {"smiles": "COC(=O)[C@@]12CC[C@@H](C)[C@]3(C[C@@H](c4ccoc4)OC3=O)[C@H]1CC[C@@H]1O[C@@]12C", "growth": "78.9%"},
      {"smiles": "CN1CCc2c(c3ccccc3c3ccccc23)C1", "growth": "42.2%"},
      {"smiles": "CS(=O)(=O)Nc1cccc(C(=O)NCc2ccc(N3CCOCC3)cc2)c1", "growth": "93%"},
      {"smiles": "CN1CCN(c2ccc3nc(-c4ccc5nc(-c6ccc(C(F)(F)F)cc6)[nH]c5c4)[nH]c3c2)CC1", "growth": "105%"},
      {"smiles": "Cc1ccc(S(=O)(=O)N2CCc3ccc(O)c4c3C2Cc2ccc3c(c2-4)OCO3)cc1", "note": "(stereo not given)", "growth": "30.4%"},
      {"smiles": "COc1cc(C(F)(F)F)ccc1-c1cc(-c2ccc(F)cc2)n[nH]1", "growth": "59.6%"},
      {"smiles": "COc1ccc(-c2c3c(N)c4c(nc3nc3c2c(C)nn3-c2ccccc2)CCCCC4)cc1", "growth": "61.6%"},
      {"smiles": "C[C@@H](Oc1cc(-c2cnn(C3CC4(CNC4)C3)c2)cnc1N)c1c(Cl)ccc(F)c1Cl", "growth": "51.5%"},
      {"smiles": "CCSc1nnc2c3cc(Br)ccc3n(C)c2n1", "growth": "63.3%"},
      {"smiles": "O=c1[nH]c(-c2ccccn2)nc2sc3c(c12)CCCCCC3", "growth": "31.8%"},
      {"smiles": "NS(=O)(=O)c1ccc(C(=O)N/N=C(\\CS(=O)(=O)c2ccccc2)c2cc3cc(Br)ccc3o2)cc1", "growth": "101%"},
      {"smiles": "CCOC(=O)c1c(Cl)c2c(n1Cc1cc(OC)cc(OC)c1)-c1oncc1CCC2", "growth": "44.6%"},
      {"smiles": "CCOC(=O)c1c(-c2cc(OC)c(OC)c(OC)c2)csc1N", "growth": "75.9%"}
    ]}
  ]
}
